Experimental data published in PubChem BioAssay (NCATS).
Results filed as inconclusive are left out. Active and inactive are the calls of the source. Calls come from the whole dose curve; as a rule, active = well fitted curve in the direction sought with a large enough effect; inconclusive = small, poorly fitted or top-dose-only effect, or another doubt; inactive = no such curve, though single readings can be large; an effect the other way counts as inactive or inconclusive.

Columns and labels:
[1] = Quantitative High-Throughput drug screen in 47 multiple myeloma cell lines against the NCATS MIPE library collection: KMS12BM_JCRB cell viability assay (AID 1918971); note: nearly all actives have a fitted effect of over 35% in size
Outline: (§1)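 Luminescent ATP measurement with CellTiter-Glo gives viability, scaled between DMSO-only wells (100%) and media-only wells (0%). Cells, 500 per well, faced library compounds for 48 hours at 37C.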

[2] = Quantitative High-Throughput drug screen in 47 multiple myeloma cell lines against the NCATS MIPE library collection: KMS12PE_JCRB cell viability assay (AID 1918972); note: nearly all actives have a fitted effect of over 30% in size; for viability: series mostly up to about 46 µM
Outline: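 We plated 500 myeloma cells per well, pinned in MIPE 4.0 compounds, and incubated for 48 hours at 37C. ATP was then quantified with CellTiter-Glo, with DMSO and media-only wells defining 100% and 0%.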

[3] = Quantitative High-Throughput drug screen in 47 multiple myeloma cell lines against the NCATS MIPE library collection: KMS26_JCRB cell viability assay (AID 1918975); note: nearly all actives have a fitted effect of over 45% in size
Outline: as §1

[4] = Quantitative High-Throughput drug screen in 47 multiple myeloma cell lines against the NCATS MIPE library collection: MMM1_PLB cell viability assay (AID 1918976); note: nearly all actives have a fitted effect of over 35% in size
Outline: (§2)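 Plated at 500 cells per well, myeloma lines received MIPE 4.0 compounds by pin tool. Following 48 h culture at 37 °C, CellTiter-Glo luminescence gave viability relative to DMSO and media-only controls.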

[5] = Quantitative High-Throughput drug screen in 47 multiple myeloma cell lines against the NCATS MIPE library collection: MOLP8_DSMZ cell viability assay (AID 1918977); note: nearly all actives have a fitted effect of over 45% in size
Outline: as §2

[6] = Quantitative High-Throughput drug screen in 47 multiple myeloma cell lines against the NCATS MIPE library collection: NCIH929_DSMZ cell viability assay (AID 1918978); note: nearly all actives have a fitted effect of over 35% in size
Outline: as §2

[7] = Quantitative High-Throughput drug screen in 47 multiple myeloma cell lines against the NCATS MIPE library collection: MM1S_ATCC cell viability assay (AID 1918980); note: nearly all actives have a fitted effect of over 45% in size
Outline: as §2

[8] = Quantitative High-Throughput drug screen in 47 multiple myeloma cell lines against the NCATS MIPE library collection: OCIMY1_PLB cell viability assay (AID 1918979); note: nearly all actives have a fitted effect of over 35% in size; for viability: series mostly up to about 46 µM
Outline: as §2

Measured: Potency
Potency is the fitted concentration of half-maximal effect.

O=C(Nc1cccc(Cl)c1)Nc1ncc(CCNc2ncnc3ccsc23)s1
active: [1] 6.62 µM | [2] 0.662 µM | [3] 2.64 µM | [4] 16.6 µM | [5] 3.72 µM | [6] 7.43 µM | [7] 16.6 µM

O=C1C(CCC(O)c2ccc(F)cc2)C(c2ccc(O)cc2)N1c1ccc(F)cc1 (centres undefined)
active: [2] 20.9 µM
not listed: [4] | [7]
inactive: all other assays above

Cc1[nH]c(C=C2C(=O)Nc3ccc(S(=O)(=O)N(C)c4cccc(Cl)c4)cc32)c(C)c1C(=O)N1CCN(C)CC1
active: [1] 26.4 µM | [2] 7.43 µM | [3] 23.5 µM | [4] 18.7 µM | [6] 11.8 µM | [7] 26.4 µM

Nc1ccn([C@@H]2O[C@H](CO)[C@@H](O)[C@H]2O)c(=O)n1
inactive: [1] | [2] | [3] | [5] | [6]

COC1CCC(C(=O)c2ccc3nc4c(cc3c2)CCCO4)CC1 (centres undefined)
active: [1] 20.9 µM | [2] 14.8 µM | [3] 23.5 µM | [4] 2.64 µM | [6] 23.5 µM | [7] 20.9 µM

OC[C@H]1O[C@@H](O[C@H]2[C@@H](O)[C@@](O)(CO)O[C@@H]2CO)[C@H](O)[C@@H](O)[C@@H]1O
active: [4] 3.72 µM
not listed: [5]
inactive: all other assays above

CCc1cc(-c2n[nH]c(C)c2-c2ccc3c(c2)OCCO3)c(O)cc1O
active: [1] 5.26 µM | [2] 5.26 µM | [3] 5.26 µM | [5] 2.64 µM | [6] 8.33 µM | [7] 8.33 µM

c1ccc(-c2oc3ncnc(NC[C@@H]4CCCO4)c3c2-c2ccccc2)cc1
inactive: [6]
active: [1] 23.5 µM | [2] 4.69 µM | [3] 18.7 µM | [4] 20.9 µM | [7] 18.7 µM

N#CC(=C1Nc2ccccc2S1)c1ccnc(OCc2ccc(CN3CCOCC3)cc2)n1
active: [1] 26.4 µM | [2] 0.059 µM | [3] 20.9 µM | [4] 14.8 µM | [6] 4.69 µM | [7] 1.48 µM

CCCCC(C)(C)[C@H](O)C=C[C@H]1[C@H](O)CC(=O)[C@H]1CC=CCCCC(=O)O
active: [1] 18.7 µM | [3] 16.6 µM | [4] 16.6 µM | [6] 18.7 µM | [7] 14.8 µM
inactive: [2]

COc1cc([C@H]2Oc3cc([C@H]4Oc5cc(O)cc(O)c5C(=O)[C@H]4O)ccc3O[C@H]2CO)ccc1O
inactive: [2]
active: [1] 10.5 µM | [3] 16.6 µM | [4] 7.43 µM | [6] 23.5 µM | [8] 20.9 µM | [7] 9.35 µM

CCC(=O)NCC[C@@H]1CCc2ccc3c(c21)CCO3
active: [3] 6.62 µM | [4] 0.59 µM | [7] 1.48 µM
inactive: [1] | [2] | [8]

O=S(=O)(O)c1ccc2cc(N=Nc3cc(S(=O)(=O)O)c4cccnc4c3O)ccc2c1
active: [1] 16.6 µM | [3] 20.9 µM | [4] 3.72 µM | [6] 7.43 µM | [7] 13.2 µM
inactive: [2] | [8]

CC(=O)NCCC(=O)N[C@@H](CCC(N)=O)C(=O)N[C@@H](CO)C(=O)N[C@@H](CCC(N)=O)C(=O)N[C@@H](CCC(N)=O)C(=O)N[C@H](C(=O)N[C@@H](Cc1ccccc1)C(=O)N[C@]1(C)CCCCCCC=CCCC[C@@](C)(C(=O)N[C@@H](CCC(N)=O)C(=O)N[C@@H](CC(N)=O)C(N)=O)NC(=O)[C@H](CC(C)C)NC(=O)[C@H](CC(C)C)NC(=O)[C@@H](CCCNC(=N)N)NC(=O)[C@H](Cc2c[nH]c3ccccc23)NC(=O)[C@H](CC(C)C)NC(=O)[C@H](CC(N)=O)NC1=O)[C@H](C)O
active: [1] 9.35 µM | [3] 14.8 µM | [4] 5.26 µM | [6] 23.5 µM | [8] 20.9 µM | [7] 20.9 µM
inactive: [2]

OC1CCC(Nc2ncc3nc(Nc4c(F)cc(F)cc4F)n([C@@H]4CCOC4)c3n2)CC1 (some centres undefined)
inactive: [3]
active: [1] 23.5 µM | [2] 18.7 µM | [5] 11.8 µM | [7] 11.8 µM

CNC(=O)c1ccc2c(C(=Nc3cccc(CN(C)C)c3)c3ccccc3)c(O)[nH]c2c1
active: [2] 18.7 µM | [3] 0.662 µM | [6] 14.8 µM
inactive: [1]

COc1cc2nc(-c3cc(F)ccc3O)nc(N[C@@H]3CNC[C@@H]3C(C)(C)O)c2cc1OC
active: [1] 20.9 µM | [2] 8.33 µM | [3] 18.7 µM | [5] 5.9 µM | [6] 7.43 µM | [8] 18.7 µM

N#CC(c1ccc(Cl)cc1)c1c(Cl)cc(-n2ncc(=O)[nH]c2=O)cc1Cl (centres undefined)
active: [1] 20.9 µM | [2] 13.2 µM | [6] 18.7 µM | [7] 20.9 µM
inactive: [3] | [5] | [8]

CC(C)c1c(C(=O)Nc2ccccc2)c(-c2ccccc2)c(-c2ccc(F)cc2)n1CC[C@H](O)C[C@@H](O)CC(=O)O
inactive: [3] | [8]
active: [1] 13.2 µM | [2] 6.62 µM | [4] 8.33 µM

CNC1[C@H](O)C(O[C@@H]2C(O)C(O[C@H]3O[C@H]([C@@H](C)NC)CC[C@H]3N)[C@@H](N)C[C@H]2N)OC[C@]1(C)O (some centres undefined)
inactive: [1] | [2] | [3] | [5] | [6]

CNC(=O)[C@H](CC1=CN=C2C=CCC=C12)NC(=O)[C@@H](CC(=O)NO)CC(C)C
active: [2] 0.105 µM | [6] 23.5 µM
inactive: [1] | [3]

CC1C(=O)OC2C(O)C34C5CC(C(C)(C)C)C36C(OC(=O)C6O)OC4(C(=O)O5)C12O (centres undefined)
active: [4] 0.0187 µM | [7] 20.9 µM
not listed: [5]
inactive: all other assays above

CN(C)CC[C@H](CSc1ccccc1)Nc1ccc(S(=O)(=O)NC(=O)c2ccc(N3CCN(Cc4ccccc4-c4ccc(Cl)cc4)CC3)cc2)cc1[N+](=O)[O-]
active: [1] 0.187 µM | [2] 0.0235 µM | [3] 1.66 µM | [4] 0.526 µM | [8] 3.72 µM | [7] 1.66 µM

CC(C)(O)CC(=O)NCCn1ccc2ncnc(Nc3ccc(Oc4cccc(C(F)(F)F)c4)c(Cl)c3)c21
inactive: [8]
active: [1] 23.5 µM | [2] 5.9 µM | [3] 26.4 µM | [4] 20.9 µM | [6] 26.4 µM | [7] 0.332 µM
